This note sets out measurements from PubChem BioAssay AID1259341 (Broad Institute, 2017).

Unmarked numbers belong to inactive results. Activity calls are given as the source filed them.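 How the source made its calls: active means activity change under -35% in any replicate well, with more than 20 beads read in that well; inactive means the rest.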

The assay deals with Caspase recruitment domain-containing protein 9 (Homo sapiens) + E3 ubiquitin-protein ligase TRIM62 (Homo sapiens) (UniProt Q9H257+Q9BVG3). The assay is described as follows: CARD9/TRIM62 protein interaction inhibitors – cell lysate, HEK293FT lysates, Luminex bead ELISA, primary screen (AID 1259341).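 Further: PE anti-Flag signal of Flag-CARD9 captured by myc-TRIM62 beads.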 Particulars: PE fluorescence, stronger effect = lower value, concentration not given here. (In general: ELISA stands for enzyme-linked immunosorbent assay.)
Caspase recruitment domain-containing protein 9 (Homo sapiens) + E3 ubiquitin-protein ligase TRIM62 (Homo sapiens), sequence (Q9BVG3 whole entry, looked up, the tested form may be a part): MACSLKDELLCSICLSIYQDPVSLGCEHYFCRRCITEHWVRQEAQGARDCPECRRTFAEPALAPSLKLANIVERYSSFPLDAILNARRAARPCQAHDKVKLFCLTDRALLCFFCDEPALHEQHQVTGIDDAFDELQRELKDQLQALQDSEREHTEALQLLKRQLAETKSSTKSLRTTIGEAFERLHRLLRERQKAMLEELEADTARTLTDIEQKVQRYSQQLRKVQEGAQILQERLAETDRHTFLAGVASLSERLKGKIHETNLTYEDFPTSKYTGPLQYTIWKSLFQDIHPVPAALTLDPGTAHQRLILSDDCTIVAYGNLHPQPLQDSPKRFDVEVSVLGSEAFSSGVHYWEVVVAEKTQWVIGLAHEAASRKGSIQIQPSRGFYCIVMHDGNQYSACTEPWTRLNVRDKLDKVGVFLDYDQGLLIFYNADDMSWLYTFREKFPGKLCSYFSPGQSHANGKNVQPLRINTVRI
Caspase recruitment domain-containing protein 9 (Homo sapiens) + E3 ubiquitin-protein ligase TRIM62 (Homo sapiens), sequence (Q9H257 whole entry, looked up, the tested form may be a part): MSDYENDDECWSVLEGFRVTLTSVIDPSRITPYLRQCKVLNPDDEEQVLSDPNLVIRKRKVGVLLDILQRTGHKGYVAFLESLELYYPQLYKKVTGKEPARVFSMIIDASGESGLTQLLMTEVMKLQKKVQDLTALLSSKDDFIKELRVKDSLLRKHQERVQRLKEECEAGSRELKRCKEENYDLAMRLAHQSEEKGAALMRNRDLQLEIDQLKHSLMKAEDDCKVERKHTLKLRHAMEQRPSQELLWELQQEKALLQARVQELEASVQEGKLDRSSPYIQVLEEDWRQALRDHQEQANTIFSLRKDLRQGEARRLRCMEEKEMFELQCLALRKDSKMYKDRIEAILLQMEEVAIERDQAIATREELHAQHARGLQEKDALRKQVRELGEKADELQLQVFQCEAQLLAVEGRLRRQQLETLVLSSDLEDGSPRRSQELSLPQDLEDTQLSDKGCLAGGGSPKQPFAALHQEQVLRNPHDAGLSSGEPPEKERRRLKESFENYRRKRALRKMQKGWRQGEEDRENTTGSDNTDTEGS

In the case of `N#Cc1c(-c2ccco2)cc(-c2ccccn2)nc1N`, the activity change, negative = inhibition was 1.52%.
Under `NC(=O)C1(N2CCCCC2)CCN(c2ncc(NC(=O)c3ccc(Cl)cc3)cc2C(=O)O)CC1` stands -54.5% (active).
`COCCn1c(C)cc(-c2csc(N)n2)c1C`: the activity change, negative = inhibition is 0.765%.
Under `NC(=O)C1(N2CCCCC2)CCN(c2ncc(NC(=O)c3ccc(F)cc3)cc2C(=O)O)CC1` stands -19.3%; under `O=C(Nc1nc(-c2ccco2)c(-c2ccco2)s1)c1ccco1`, -9.14%; under `Cc1ccc(C2CC(=O)C3=C(C2)Nc2ccccc2NC3c2cccnc2)cc1` (stereo unspecified), -0.28%.
Under `O=C(Nc1cccc2nsnc12)c1ccc(-c2cccc(Cl)c2)o1` stands 11.7%; under `CCCc1cc(C(=O)N2CC[C@H]3CNC[C@H]32)n(C)n1`, -0.754%.
In the case of `O=C(COC(=O)c1cc(-c2ccco2)nc2ccccc12)NCc1ccc2c(c1)OCO2` it was 3.18%.
Take `Cc1ccc2c(c1)C(N1CCCC1=O)CC(c1ccco1)N2` (stereo unspecified): the activity change, negative = inhibition is 5.12%.
Turning to `Cc1cccc(NC(=O)Cc2coc3ccc4ccccc4c23)n1`, the activity change, negative = inhibition was -0.738%.
Under `C(=N\n1cnnc1SCc1ccccc1)/c1ccco1` stands 4.53%.
In the case of `O=C(Nc1nc(-c2ccco2)c(-c2ccco2)s1)c1ccc(F)cc1F` it was 6.3%; in that of `O=C(CN1CCN(c2ccccc2O)CC1)NC(=O)NC1CCCC1`, 2.28%; in that of `CCOC(=O)c1ccc(-c2ccc(C3CC(=O)Nc4cc5c(cc43)OCCO5)o2)cc1` (stereo unspecified), -0.752%.
In the case of `Cc1ccc(C)n1Nc1nc(O)cs1` it was 1.72%; in that of `O=C(O)c1ccc2nc(-c3ccco3)c(-c3ccco3)nc2c1`, -13.9%; in that of `CN(C)c1ccc(CN2C[C@H]3CC[C@@H]2CN(C(=O)c2ccncc2)C3)cn1`, 1.51%.
On to `O=C(O)CCc1ccc(-c2cccs2)n1NC(=O)c1ccco1`, for which the activity change, negative = inhibition is 1.63%.
Regarding `O=C(COC(=O)c1ccc(F)cc1F)Nc1ncccn1`, the activity change, negative = inhibition is -18.2%.
Under `O=C(COC(=O)CCC(=O)c1cccs1)NCc1ccco1` stands 0.961%; under `Cc1cccc2nc(CSCc3ccco3)cn12`, -4.69%.
Turning to `c1cn(CCc2noc(C3CCCC3)n2)c(-c2cc3n(n2)CCCNC3)n1`, the activity change, negative = inhibition is -12.3%.
`Cc1oc(CSCc2cc(C(=O)O)c(C)o2)cc1C(=O)O`: the activity change, negative = inhibition is 1.21%.
Under `C[C@H](CO)N1C[C@H](C)[C@@H](CN(C)CC2CCCCC2)OCCCC[C@H](C)Oc2ccc(NS(C)(=O)=O)cc2C1=O` stands -25.8%; under `NC(=O)C1(N2CCCCC2)CCN(c2ncc(NC(=O)c3cccs3)cc2C(=O)O)CC1`, -9.12%; under `CCN1CCOC(=O)C1CC(=O)Nc1cccc(C)c1` (stereo unspecified), -1.33%.
Take `CCc1nc(OCc2ccco2)c2sc3nc4c(cc3c2n1)COC(C)(C)C4`: the activity change, negative = inhibition is -2.36%.
On to `O=c1/c(=C/c2ccco2)sc2nc3ccccc3n12`, for which the activity change, negative = inhibition was 0.484%.
In the case of `C[C@H](CO)N1C[C@H](C)[C@@H](CN(C)CC2CCCCC2)OCCCC[C@H](C)Oc2ccc(NS(=O)(=O)c3cccs3)cc2C1=O` it was 9.64%; in that of `c1ccc(-c2nc(-c3ccco3)n3ccccc23)cc1`, -5.09%; in that of `C[C@H](CO)N1C[C@H](C)[C@@H](CN(C)C(=O)C2CCCCC2)OCCCC[C@H](C)Oc2ccc(NS(C)(=O)=O)cc2C1=O`, 9.86%.
In the case of `CC(CCc1ccco1)N(C)S(=O)(=O)c1ccc2[nH]c(=O)ccc2c1` (stereo unspecified) it was 3.38%.
On to `CC1Cc2ccccc2N1CC(=O)NC(=O)NC(C)(C)C` (stereo unspecified), for which the activity change, negative = inhibition was 2.18%.
In the case of `O=C(CCc1nc(-c2ccccc2)no1)NCC1CNCCOC1` (stereo unspecified) it was 18.6%; in that of `On1c(-c2ccco2)nc2c1CCc1nonc1-2`, -2.2%.
